Results filed as inconclusive are left out. The source made the active and inactive calls. The calls were made as follows, unless noted: active = hit-call score of the fitted dose curve at least 0.9, where 1 is the maximum; inactive = score below 0.9.
Assays:
[1] = target: Paired box protein Pax-6 (Homo sapiens) (UniProt P26367); assay: ATG_Pax6_CIS: Attagene CIS-FACTORIAL HepG2 Assay for human Paired Box 6 (PAX6) (AID 2282956); settings: HepG2 CIS-FACTORIAL PAX6 reporter transcription, RNA readout; actives raise or lower the signal
Method in brief: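 HepG2 cells transiently transfected with cis-promoter-driven multiplexed reporter units sensing endogenous transcription factor activity; 24 h chemical exposure. Reporter mRNA quantified by RT-PCR, 6-FAM labelling, HpaI digestion and capillary electrophoresis; bidirectional fit versus DMSO baseline.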

[2] = ATG_PXRE_CIS: Attagene CIS-FACTORIAL HepG2 Assay for human Pregnane X Receptor Element (PXRE) (AID 2282957); settings: HepG2 Attagene CIS-FACTORIAL PXRE reporter, mRNA; actives raise or lower the signal
Method in brief: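 HepG2 cells transiently transfected with cis-regulated multiple reporter transcription units; endogenous factor activity measured as reporter mRNA 24 h after dosing. RT-PCR, fluorescent primer extension, HpaI digestion, capillary electrophoresis; bidirectional fit versus DMSO baseline.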

[3] = ATG_PPRE_CIS: Attagene CIS-FACTORIAL HepG2 Assay for human Peroxisome Proliferator-activated Response Element (PPRE) (AID 2282958); settings: HepG2 PPRE cis-element reporter, Attagene transcription factor profiling; actives raise or lower the signal
Method in brief: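 Multiplexed reporter transcription units under cis-regulatory promoters were transfected into HepG2 cells to capture endogenous factor activity. A 24 h incubation preceded RNA isolation and fluorescent RT-PCR fragment analysis.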

[4] = ATG_RORE_CIS: Attagene CIS-FACTORIAL HepG2 Assay for human RAR-related Orphan Receptor Element (RORE) (AID 2282959); settings: HepG2 Attagene cis-factorial RORE reporter, mRNA; actives raise or lower the signal
Method in brief: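 Fluorescence intensity of reporter-specific cDNA fragments, separated by capillary electrophoresis, gives the signal. Source: HepG2 liver cells transiently transfected with cis-element reporters and exposed 24 h; DMSO-normalized bidirectional fit.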

[5] = ATG_Sox_CIS: Attagene CIS-FACTORIAL HepG2 Assay for human SRY-box transcription factor (SOX) (AID 2282960); settings: HepG2 Attagene cis-factorial SOX reporter, mRNA; actives raise or lower the signal
Method in brief: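 After 24 h of chemical treatment, transfected HepG2 reporter cells are lysed for total RNA. Transcript levels come from RT-PCR with labelled primer extension and capillary electrophoresis, analysed bidirectionally versus DMSO.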

[6] = target: Transcription factor Sp1 (Homo sapiens) (UniProt P08047); assay: ATG_Sp1_CIS: Attagene CIS-FACTORIAL HepG2 Assay for human Specificity Protein 1 (Sp1) (AID 2282961); settings: HepG2 Sp1 cis-reporter transcription, actives raise or lower the signal
Method in brief: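 Sp1-driven reporter mRNA, read as capillary electrophoresis fluorescence after RT-PCR, in transiently transfected HepG2 cells dosed for 24 h; signal change in either direction relative to DMSO.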

[7] = ATG_SREBP_CIS: Attagene CIS-FACTORIAL HepG2 Assay for human Sterol Regulatory Element Binding (SREBP) (AID 2282962); settings: HepG2 Attagene cis-factorial SREBP reporter, mRNA; actives raise or lower the signal
Method in brief: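 HepG2 cells transiently transfected with multiplexed cis-promoter reporter units sensing endogenous transcription factors; reporter mRNA measured 24 h after dosing by RT-PCR, 6-FAM labeling, HpaI digestion and capillary electrophoresis. Bidirectional fit versus DMSO.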

[8] = target: Signal transducer and activator of transcription 3 (Homo sapiens) (UniProt P40763); assay: ATG_STAT3_CIS: Attagene CIS-FACTORIAL HepG2 Assay for human Signal Transducer and Activator of Transcription 3 (STAT3) (AID 2282963); settings: HepG2, Attagene cis-factorial STAT3 reporter transcription; actives raise or lower the signal
Method in brief: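 HepG2 cells transiently transfected with cis-element-driven multiple reporter transcription units; after 24 h chemical exposure, reporter mRNA measured by RT-PCR, 6-FAM primer-extension labelling, HpaI digestion and capillary electrophoresis. Bidirectional fitting versus DMSO baseline.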

[9] = ATG_TA_CIS: Attagene CIS-FACTORIAL HepG2 Assay for human TA Basal Promoter (AID 2282964); settings: HepG2 Attagene CIS-factorial TA basal promoter reporter; actives raise or lower the signal
Method in brief: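 Transient MRTU transfection of HepG2 preceded 24 h compound exposure. Reporter mRNA levels were then read by RT-PCR with capillary electrophoresis, and this background-control endpoint was fitted bidirectionally to DMSO.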

[10] = ATG_TCF_b_cat_CIS: Attagene CIS-FACTORIAL HepG2 Assay for human T-Cell-Factor with beta-catenin (TCF/b-cat) (AID 2282965); settings: HepG2 TCF/beta-catenin cis-reporter transcription, actives raise or lower the signal
Method in brief: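 Using capillary electrophoresis as the read-out, labelled reporter cDNA fragments from transiently transfected HepG2 were sized and quantified. Exposure lasted 24 hours; activity in either direction was referenced to DMSO.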

[11] = ATG_TAL_CIS: Attagene CIS-FACTORIAL HepG2 Assay for human TAL Basal Promoter (AID 2282966); settings: HepG2 Attagene cis-factorial TAL promoter reporter; actives raise or lower the signal;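 also: background control endpoint measuring basal TAL promoter reporter mRNA not a specific factor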
Method in brief: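 HepG2 cells were transiently transfected with promoter-driven multiplexed reporter units and dosed for 24 h. Reporter mRNA was measured by RT-PCR with capillary electrophoresis fluorescence; bidirectional fits used DMSO as baseline, serving as a background control.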

[12] = ATG_TGFb_CIS: Attagene CIS-FACTORIAL HepG2 Assay for human Transforming Growth Factor (TGF) (AID 2282967); settings: HepG2 Attagene CIS TGFb reporter, mRNA transcription; actives raise or lower the signal
Method in brief: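 After a 24-hour incubation with compound, transfected HepG2 cells were lysed for RNA; reporter cDNA was amplified, fluorescently end-labeled and separated by CE. DMSO served as baseline for bidirectional fits.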

[13] = ATG_VDRE_CIS: Attagene CIS-FACTORIAL HepG2 Assay for human Vitamin D Receptor Element (VDRE) (AID 2282968); settings: HepG2 VDRE cis-reporter transcription, actives raise or lower the signal
Method in brief: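 HepG2 cells transiently transfected with cis-element reporter units, dosed 24 h; reporter mRNA measured by RT-PCR, 6-FAM labeling, HpaI digestion and capillary electrophoresis. Activity fitted bidirectionally against DMSO baseline.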

[14] = target: Estrogen receptor (Homo sapiens) (UniProt P03372); assay: ATG_ERa_TRANS: Attagene TRANS-FACTORIAL HepG2 Assay for human Estrogen Receptor alpha (ERa) (AID 2282970; active = hit-call score of the fitted dose curve at least 0.9, where 1 is the maximum); settings: HepG2 Attagene TRANS ERa GAL4 reporter, mRNA
Method in brief: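 HepG2 cells transiently transfected with multiplexed GAL4-UAS reporter units; ERa activity read via exogenous chimeric NR-Gal4 protein. After 24 hour compound exposure, reporter mRNA measured by RT-PCR with 6-FAM labelling and capillary electrophoresis; gain-of-signal fitted relative to DMSO.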

[15] = target: X-box-binding protein 1 (Homo sapiens) (UniProt P17861); assay: ATG_Xbp1_CIS: Attagene CIS-FACTORIAL HepG2 Assay for human X-box Binding Protein 1 (XBP1) (AID 2282972); settings: HepG2 XBP1 cis-element reporter, Attagene multiplex; actives raise or lower the signal
Method in brief: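 HepG2 cells transiently transfected with multiple cis-element reporter units report endogenous TF activity; 24 h exposure, then reporter mRNA measured by RT-PCR, 6-FAM labelling, HpaI digestion and capillary electrophoresis. Bidirectional fitting versus DMSO.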

[16] = ATG_M_19_TRANS: Attagene TRANS-FACTORIAL HepG2 Assay for M19 Transcription Factor (Internal Marker) (AID 2282974; active = hit-call score of the fitted dose curve at least 0.9, where 1 is the maximum); settings: HepG2 Attagene TRANS-FACTORIAL M19 internal marker reporter
Method in brief: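 Measured here: internal-marker reporter transcript from HepG2 cells transfected with MRTUs, harvested at 24 h. cDNA PCR products were 6-FAM labelled by primer extension, cut with HpaI for 2 h at 37 C, and resolved by CE.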

[17] = ATG_GAL4_TRANS: Attagene TRANS-FACTORIAL HepG2 Assay for GAL4 (Internal Marker) (AID 2282976; active = hit-call score of the fitted dose curve at least 0.9, where 1 is the maximum); settings: HepG2 Attagene TRANS GAL4 internal marker reporter
Method in brief: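 HepG2 cells transiently transfected with multiplexed GAL4-UAS reporter constructs were dosed for 24 h. Reporter mRNA was measured by RT-PCR, 6-FAM primer extension, HpaI digestion and capillary electrophoresis, and gain of signal was fitted relative to DMSO.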

[18] = target: Nuclear receptor subfamily 1 group I member 3 (Homo sapiens) (UniProt Q14994); assay: ATG_CAR_TRANS: Attagene TRANS-FACTORIAL HepG2 Assay for human Constitutive Androstane Receptor (CAR) (AID 2282969; active = hit-call score of the fitted dose curve at least 0.9, where 1 is the maximum;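 also: activators raise reporter mRNA above DMSO so AC50 marks induction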); settings: HepG2 Attagene TRANS-FACTORIAL CAR reporter
Method in brief: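 HepG2 cells transiently transfected with multiplexed GAL4-UAS reporter units expressing chimeric NR-Gal4 proteins; compound exposure 24 h. Reporter mRNA measured by RT-PCR, 6-FAM labelling, HpaI digestion and capillary electrophoresis; gain-of-signal fitted against DMSO baseline.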

Measured: outcome

Sequence of Signal transducer and activator of transcription 3 (Homo sapiens) (P40763 whole entry, looked up): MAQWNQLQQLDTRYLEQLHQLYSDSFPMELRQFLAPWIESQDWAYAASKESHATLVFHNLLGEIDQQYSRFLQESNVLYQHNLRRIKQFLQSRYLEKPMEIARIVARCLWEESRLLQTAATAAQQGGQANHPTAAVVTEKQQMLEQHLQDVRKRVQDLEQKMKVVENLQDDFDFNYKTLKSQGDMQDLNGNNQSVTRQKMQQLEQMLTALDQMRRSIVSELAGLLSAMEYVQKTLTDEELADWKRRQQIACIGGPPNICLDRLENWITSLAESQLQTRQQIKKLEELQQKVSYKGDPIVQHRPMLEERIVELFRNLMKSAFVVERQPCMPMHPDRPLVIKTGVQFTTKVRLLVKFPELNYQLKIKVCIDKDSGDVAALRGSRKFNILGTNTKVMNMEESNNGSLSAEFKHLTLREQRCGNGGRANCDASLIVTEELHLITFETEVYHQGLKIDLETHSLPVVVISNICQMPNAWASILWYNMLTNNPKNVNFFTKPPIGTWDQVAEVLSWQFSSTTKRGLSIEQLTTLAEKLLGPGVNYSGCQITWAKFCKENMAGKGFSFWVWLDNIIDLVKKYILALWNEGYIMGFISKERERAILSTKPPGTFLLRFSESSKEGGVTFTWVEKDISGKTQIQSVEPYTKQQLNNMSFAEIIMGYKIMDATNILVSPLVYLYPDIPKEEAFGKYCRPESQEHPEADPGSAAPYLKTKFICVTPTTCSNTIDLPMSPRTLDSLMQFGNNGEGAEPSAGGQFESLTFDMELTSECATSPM
Sequence of Transcription factor Sp1 (Homo sapiens) (P08047 whole entry, looked up): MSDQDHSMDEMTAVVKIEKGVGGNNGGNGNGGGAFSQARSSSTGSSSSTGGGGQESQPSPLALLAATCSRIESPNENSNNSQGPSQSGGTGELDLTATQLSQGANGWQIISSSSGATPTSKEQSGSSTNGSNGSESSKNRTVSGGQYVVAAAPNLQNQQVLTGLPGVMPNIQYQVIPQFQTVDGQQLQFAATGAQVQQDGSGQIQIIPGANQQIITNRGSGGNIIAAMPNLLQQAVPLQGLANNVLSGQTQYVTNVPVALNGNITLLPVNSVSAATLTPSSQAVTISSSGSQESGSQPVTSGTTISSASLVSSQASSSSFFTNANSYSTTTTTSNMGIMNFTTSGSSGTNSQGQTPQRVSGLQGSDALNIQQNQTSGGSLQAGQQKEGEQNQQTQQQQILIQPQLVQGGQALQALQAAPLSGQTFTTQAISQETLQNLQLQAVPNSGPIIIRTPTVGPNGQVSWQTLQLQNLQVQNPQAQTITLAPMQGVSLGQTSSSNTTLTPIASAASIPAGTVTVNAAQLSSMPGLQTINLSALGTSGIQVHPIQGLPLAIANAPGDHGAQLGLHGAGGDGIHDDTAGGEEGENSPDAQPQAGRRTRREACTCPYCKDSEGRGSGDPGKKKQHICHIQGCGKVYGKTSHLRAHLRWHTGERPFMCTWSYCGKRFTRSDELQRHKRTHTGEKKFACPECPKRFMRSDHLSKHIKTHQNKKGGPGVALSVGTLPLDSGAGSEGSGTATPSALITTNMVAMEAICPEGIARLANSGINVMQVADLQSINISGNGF
Sequence of Estrogen receptor (Homo sapiens) (P03372 whole entry, looked up, the tested form may be a part): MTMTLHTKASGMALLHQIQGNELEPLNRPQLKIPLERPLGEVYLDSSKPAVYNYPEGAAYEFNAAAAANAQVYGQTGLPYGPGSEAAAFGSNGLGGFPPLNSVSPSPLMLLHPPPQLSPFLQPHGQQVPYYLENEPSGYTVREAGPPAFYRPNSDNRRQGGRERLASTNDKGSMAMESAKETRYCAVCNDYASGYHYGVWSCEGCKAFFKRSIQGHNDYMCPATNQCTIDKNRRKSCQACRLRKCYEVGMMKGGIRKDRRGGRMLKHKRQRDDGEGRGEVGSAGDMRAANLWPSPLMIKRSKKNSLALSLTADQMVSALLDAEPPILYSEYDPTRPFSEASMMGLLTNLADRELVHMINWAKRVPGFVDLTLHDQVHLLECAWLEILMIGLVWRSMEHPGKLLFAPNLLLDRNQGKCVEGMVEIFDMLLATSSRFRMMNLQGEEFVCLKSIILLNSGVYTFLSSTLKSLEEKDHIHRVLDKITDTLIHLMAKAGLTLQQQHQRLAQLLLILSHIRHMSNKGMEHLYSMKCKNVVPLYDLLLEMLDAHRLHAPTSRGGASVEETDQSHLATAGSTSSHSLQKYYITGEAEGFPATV
Sequence of Paired box protein Pax-6 (Homo sapiens) (P26367 whole entry, looked up): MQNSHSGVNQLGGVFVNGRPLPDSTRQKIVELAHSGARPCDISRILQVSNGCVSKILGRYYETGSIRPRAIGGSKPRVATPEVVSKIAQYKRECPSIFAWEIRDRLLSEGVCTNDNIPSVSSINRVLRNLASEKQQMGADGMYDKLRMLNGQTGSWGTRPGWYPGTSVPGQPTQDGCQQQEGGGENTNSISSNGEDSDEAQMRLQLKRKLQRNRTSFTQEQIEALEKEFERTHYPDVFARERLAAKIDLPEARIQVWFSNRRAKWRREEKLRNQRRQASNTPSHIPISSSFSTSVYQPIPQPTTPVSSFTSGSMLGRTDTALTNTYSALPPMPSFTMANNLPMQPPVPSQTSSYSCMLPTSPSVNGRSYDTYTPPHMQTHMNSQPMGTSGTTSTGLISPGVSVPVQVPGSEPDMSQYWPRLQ
Sequence of X-box-binding protein 1 (Homo sapiens) (P17861 whole entry, looked up): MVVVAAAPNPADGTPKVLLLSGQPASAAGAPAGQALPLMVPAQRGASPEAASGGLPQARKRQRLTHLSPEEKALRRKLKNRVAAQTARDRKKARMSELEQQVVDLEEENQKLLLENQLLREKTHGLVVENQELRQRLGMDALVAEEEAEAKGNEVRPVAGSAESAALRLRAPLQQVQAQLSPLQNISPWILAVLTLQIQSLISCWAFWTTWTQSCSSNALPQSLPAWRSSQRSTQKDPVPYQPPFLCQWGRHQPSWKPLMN
Sequence of Nuclear receptor subfamily 1 group I member 3 (Homo sapiens) (Q14994 whole entry, looked up, the tested form may be a part): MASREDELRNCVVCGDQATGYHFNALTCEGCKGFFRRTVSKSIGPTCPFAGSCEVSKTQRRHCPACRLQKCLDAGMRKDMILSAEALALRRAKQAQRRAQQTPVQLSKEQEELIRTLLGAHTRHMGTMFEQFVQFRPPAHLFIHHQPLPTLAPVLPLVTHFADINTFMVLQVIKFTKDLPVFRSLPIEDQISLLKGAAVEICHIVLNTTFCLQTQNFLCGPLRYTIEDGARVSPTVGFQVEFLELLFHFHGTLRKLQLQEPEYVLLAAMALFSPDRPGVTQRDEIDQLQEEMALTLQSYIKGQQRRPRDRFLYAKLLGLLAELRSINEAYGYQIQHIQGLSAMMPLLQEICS

Nc1cc(N)cc(C(=O)O)c1
not listed: [18]
inactive: all other assays above

O=C(O)COCCN1CCN(C(c2ccccc2)c2ccc(Cl)cc2)CC1 (stereo unspecified)
inactive: all assays above

ClCCCl
not listed: [14] | [16] | [17]
inactive: all other assays above

CN1[C@@H]2CC(OC(=O)[C@H](CO)c3ccccc3)C[C@H]1[C@@H]1O[C@@H]12 (stereo partly specified)
not listed: [16] | [18]
inactive: all other assays above

— PubChem BioAssay (EPA / NIEHS)
